Measured values: PubChem BioAssay AID1159580 (chemical genetic matrix, 2015)
Hit rate of the full screen: of about 5,500 compounds, about 2,000 (36%) were called active. About 18% were inconclusive and are not listed. The list shows a part of the results. A number with no mark means an inactive call. Rule as the data show it: active = normalized growth mostly below about 0.91 (no sharp cut-off); inconclusive = no clear call, values can overlap the other calls; inactive = mostly above about 0.92.

Assay: chemical genetic growth profiling, strain panel (AID 1159580);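 also: tested at 20 µM; growth read once vehicle control cultures reached saturation at 30 °C; 1 = growth at the plate median or of vehicle wells; lower values mean less growth of the strain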
Conditions: S. cerevisiae deletion strains, growth OD

SMILES: O=c1cc(-c2cccc(O)c2)oc2ccc(O)cc12
- normalized growth (locus YAL021C, strain ccr4, active compounds read low): 0.959
- normalized growth (locus YAL026C, strain drs2, active compounds read low): 0.946
- normalized growth (locus YAL030W, strain snc1, active compounds read low): 0.957
- normalized growth (locus YBL061C, strain skt5, active compounds read low): 0.952
- normalized growth (locus YBR009C, strain hhf1, active compounds read low): 0.934
- normalized growth (locus YBR023C, strain chs3, active compounds read low): 0.947
- normalized growth (locus YBR171W, strain sec66, active compounds read low): 0.956
- normalized growth (locus YBR231C, strain swc5, active compounds read low): 0.939
- normalized growth (locus YBR279W, strain paf1, active compounds read low): 0.962
- normalized growth (locus YCL011C, strain gbp2, active compounds read low): 0.933
- normalized growth (locus YCL016C, strain dcc1, active compounds read low): 0.952
- normalized growth (locus YCL061C, strain MRC1, active compounds read low): 0.949
- normalized growth (locus YCL069W, strain vba3, active compounds read low): 0.969
- normalized growth (locus YCR088W, strain abp1, active compounds read low): 0.962
- normalized growth (locus YDL005C, strain med2, active compounds read low): 0.951
- normalized growth (locus YDL040C, strain nat1, active compounds read low): 0.971
- normalized growth (locus YDR001C, strain nth1, active compounds read low): 0.943
- normalized growth (locus YDR069C, strain doa4, active compounds read low): 0.946
- normalized growth (locus YDR137W, strain rgp1, active compounds read low): 0.778 (active)
- normalized growth (locus YDR159W, strain sac3, active compounds read low): 0.975
- normalized growth (locus YDR195W, strain ref2): 1.06
- normalized growth (locus YDR297W, strain sur2, active compounds read low): 0.953
- normalized growth (locus YDR334W, strain swr1, active compounds read low): 0.924
- normalized growth (locus YDR335W, strain msn5, active compounds read low): 0.938
- normalized growth (locus YDR392W, strain spt3, active compounds read low): 0.873
- normalized growth (locus YEL003W, strain gim4, active compounds read low): 0.943
- normalized growth (locus YEL037C, strain rad23, active compounds read low): 0.964
- normalized growth (locus YEL061C, strain CIN8 (second series), active compounds read low): 0.951
- normalized growth (locus YER015W, strain faa2, active compounds read low): 0.936
- normalized growth (locus YER016W, strain bim1, active compounds read low): 0.944
- normalized growth (locus YER111C, strain swi4, active compounds read low): 0.956
- normalized growth (locus YER155C, strain BEM2 (second series), active compounds read low): 0.925
- normalized growth (locus YFR010W, strain ubp6, active compounds read low): 0.962
- normalized growth (locus YGL167C, strain pmr1, active compounds read low): 0.942
- normalized growth (locus YGL173C, strain kem1, active compounds read low): 0.941
- normalized growth (locus YGL227W, strain vid30, active compounds read low): 0.953
- normalized growth (locus YGL240W, strain doc1, active compounds read low): 0.91
- normalized growth (locus YGL253W, strain hxk2, active compounds read low): 0.952
- normalized growth (locus YHR013C, strain ard1, active compounds read low): 0.953
- normalized growth (locus YHR027C, strain rpn1, active compounds read low): 0.955
- normalized growth (locus YHR142W, strain chs7, active compounds read low): 0.885
- normalized growth (locus YJL092W, strain hpr5, active compounds read low): 0.953
- normalized growth (locus YJL095W, strain BCK1 (second series), active compounds read low): 0.942
- normalized growth (locus YJL115W, strain asf1, active compounds read low): 0.947
- normalized growth (locus YJL129C, strain trk1, active compounds read low): 0.903
- normalized growth (locus YJL154C, strain vps35, active compounds read low): 0.962
- normalized growth (locus YJL164C, strain tpk1, active compounds read low): 0.947
- normalized growth (locus YJL166W, strain qcr8, active compounds read low): 0.95
- normalized growth (locus YJL187C, strain SWE1, active compounds read low): 0.936
- normalized growth (locus YKL160W, strain elf1, active compounds read low): 0.936
- normalized growth (locus YKR026C, strain gcn3, active compounds read low): 0.948
- normalized growth (locus YKR091W, strain srl3, active compounds read low): 0.952
- normalized growth (locus YLL001W, strain dnm1, active compounds read low): 0.945
- normalized growth (locus YLL026W, active compounds read low): 0.947
- normalized growth (locus YLL041C, strain sdh2, active compounds read low): 0.951
- normalized growth (locus YLR027C, strain aat2, active compounds read low): 0.938
- normalized growth (locus YLR221C, strain rsa3, active compounds read low): 0.894 (active)
- normalized growth (locus YLR258W, strain gsy2, active compounds read low): 0.939
- normalized growth (locus YLR262C, strain YPT6 (second series), active compounds read low): 0.804 (active)
- normalized growth (locus YLR320W, strain mms22, active compounds read low): 0.923
- normalized growth (locus YLR342W, strain FKS1, active compounds read low): 0.983
- normalized growth (locus YLR357W, strain rsc2, active compounds read low): 0.906
- normalized growth (locus YLR370C, strain arc18, active compounds read low): 0.933
- normalized growth (locus YLR384C, strain iki3, active compounds read low): 0.951
- normalized growth (locus YML120C, strain ndi1, active compounds read low): 0.952
- normalized growth (locus YMR058W, strain fet3, active compounds read low): 0.942
- normalized growth (locus YMR125W, strain sto1, active compounds read low): 0.959
- normalized growth (locus YMR129W, active compounds read low): 0.983
- normalized growth (locus YMR205C, strain PFK2, active compounds read low): 0.944
- normalized growth (locus YMR231W, strain pep5, active compounds read low): 0.958
- normalized growth (locus YNL071W, strain lat1, active compounds read low): 0.958
- normalized growth (locus YNL209W, strain ssb2, active compounds read low): 0.945
- normalized growth (locus YNL248C, strain rpa49, active compounds read low): 0.931
- normalized growth (locus YNL322C, strain KRE1 (second series), active compounds read low): 0.958
- normalized growth (locus YNR049C, strain mso1, active compounds read low): 0.942
- normalized growth (locus YOR001W, strain rrp6, active compounds read low): 0.948
- normalized growth (locus YOR070C, strain gyp1, active compounds read low): 0.964
- normalized growth (locus YOR080W, strain dia2, active compounds read low): 0.93
- normalized growth (locus YOR083W, strain WHI5, active compounds read low): 0.928
- normalized growth (locus YOR106W, strain vam3, active compounds read low): 0.933
- normalized growth (locus YOR265W, strain rbl2, active compounds read low): 0.958
- normalized growth (locus YOR270C, strain vph1, active compounds read low): 0.865
- normalized growth (locus YOR290C, strain snf2, active compounds read low): 0.893
- normalized growth (locus YPL051W, strain arl3, active compounds read low): 0.92
- normalized growth (locus YPL078C, strain atp4, active compounds read low): 0.956
- normalized growth (locus YPL106C, strain sse1, active compounds read low): 0.827 (active)
- normalized growth (locus YPL240C, strain hsp82, active compounds read low): 0.952
